# Results from the supplement of paper PMC10981050.
# “And” between values parts separate entries of the source, which are not always exact repeats. Identical values can stand only once. Counter-ions that a name gives are not always drawn.
# Tests used:
# Assay in all cases: cell viability relative to vehicle control; higher = less cytotoxic
# Details in all cases: 10 µM
# K562 = system: K562
# Outline: (§1)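 Each screen used CRISPR-edited mutant and wild-type clones from four leukaemia lines. Compounds were acoustically dispensed at a single 10 µM dose, and CellTiter-Glo luminescence was read after 48 h with the supernatant first removed. Viability was analysed in Genedata Screener and given as percent of the on-plate vehicle control.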
# MARIMO = system: MARIMO
# Outline: as §1
# MOLM14 = system: MOLM14
# Outline: as §1
# OCI-AML2 = system: OCI-AML2
# Outline: as §1
Compound,cell viability (K562; SRSF2 genotype: SRSF2 P95H/wt),cell viability (K562; SRSF2 genotype: SRSF2 wt/wt) [%],cell viability (MARIMO; SRSF2 genotype: SRSF2 P95H/wt) [%],cell viability (MARIMO; SRSF2 genotype: SRSF2 wt/wt) [%],cell viability (MOLM14; SRSF2 genotype: SRSF2 P95H/wt) [%],cell viability (MOLM14; SRSF2 genotype: SRSF2 wt/wt) [%],cell viability (OCI-AML2; SRSF2 genotype: P95H/wt) [%],cell viability (OCI-AML2; SRSF2 genotype: wt/wt) [%]
CCC1CC(=Cc2cccnc2)C(=O)C(=Cc2cccnc2)C1 (stereo not drawn),21.1% and 19.7%,17.9,0.77,0.8,0.49,0.29,0.25,0.31
O=C(O)Cc1cccc(OCCCN(Cc2cccc(C(F)(F)F)c2Cl)CC(c2ccccc2)c2ccccc2)c1,98.2% and 93.9%,92.9,97.9,113,88.6,96.7,90.9,98.5
Oc1cc(CNC(=S)/C=C/c2cc(O)c(O)c(Br)c2)cc(O)c1O,20.1% and 32.5%,23.6,16.6,23.2,14.3,5.87,28.1,26.9
COc1c(N2C[C@@H]3CCCN[C@@H]3C2)c(F)cc2c(=O)c(C(=O)O)cn(C3CC3)c12 [Moxifloxacin hydrochloride],104% and 99.6%,93.3,101,105,92.9,98.5,90.4,97.2
CN(C)CC(=O)Nc1ccc2[nH]c(=O)c3ccccc3c2c1,97.7% and 93.8%,94.9,100,94.6,89.1,96,91.6,98.4
Fc1ccc2[nH]ccc2c1-c1nc(N2CCOCC2)c2sc(CN3CCN(CC4CC4)CC3)cc2n1,77.2% and 81.7%,76.6,68.5,67.3,45.5,45.1,40.4,34.5
CN(CCN1CCC(OC(=O)Nc2ccccc2-c2ccccc2)CC1)C(=O)c1ccc(CN2CCC(C(N)=O)CC2)cc1 [Revefenacin],94.7% and 89.9%,92.8,82.7,90.8,87.1,92.2,83.2,83.5
CCCNC(C)C(=O)Nc1ccccc1C (stereo not drawn) [Prilocaine],87.8% and 85.9%,86.8,79.4,90.5,93.3,85.6,89.1,90.7
O=c1cc(-c2ccc(O)cc2)oc2c([C@@H]3O[C@H](CO)[C@@H](O)[C@H](O)[C@H]3O)c(O)cc(O)c12 [Vitexin],109% and 103%,101,108,107,101,105,103,107
Cc1ncc(CO)c(CO)c1O [Pyridoxine],98.2% and 103%,97.3,107,96.3,101,102,106,99.6
CCCSc1nc(N[C@@H]2C[C@H]2c2ccc(F)c(F)c2)c2nnn([C@@H]3C[C@H](OCCO)[C@@H](O)[C@H]3O)c2n1 [Ticagrelor],77.4% and 77.6%,70.3,86.9,86.5,74.5,85.9,71.5,70
CCCCc1oc2ccccc2c1C(=O)c1cc(I)c(OCCN(CC)CC)c(I)c1 [Amiodarone HCl],70.3% and 74.5%,69.9,52.3,58.6,54.8,62.7,42.8,48.5
O=C(N/N=C/c1ccc(O)c(O)c1)c1cc2ccccc2cc1O [Dynasore],88.5% and 89.6%,96,72.8,78.7,94.2,94.4,80,73
CC1(C)S[C@@H]2[C@H](NC(=O)[C@H](NC(=O)N3CCN(S(C)(=O)=O)C3=O)c3ccccc3)C(=O)N2[C@H]1C(=O)O [Mezlocillin Sodium],100% and 98.1%,102,101,112,100,101,97.4,112
CC(C)(C)c1cc(NC(=O)Nc2ccc(-c3cn4c(n3)sc3cc(OCCN5CCOCC5)ccc34)cc2)no1 [Quizartinib (AC220)],105% and 110%,103,80.1,82.9,14.9,9.61,36.9,45.7
COc1ccc2ccc(=O)oc2c1CC=C(C)C [Osthole (Osthol)],97.5% and 91.7%,90.1,94.2,93.2,88.7,94.3,93.2,95.5
C[C@H](NC(=O)CCC(F)(F)F)C(=O)N[C@@H]1C(=O)N(CCO)c2ncccc2-c2ccccc21,103% and 104%,95.9,97.4,108,109,103,89.4,99.8
CC(=O)O[C@H](CC=C(C)C)C1=CC(=O)c2c(O)ccc(O)c2C1=O [Acetylshikonin],4.63% and 1.27%,1.38,0.73,0.66,0.73,0.53,0.72,0.59

Compound,cell viability (K562; SRSF2 genotype: SRSF2 P95H/wt),cell viability (K562; SRSF2 genotype: SRSF2 wt/wt) [%],cell viability (MARIMO; SRSF2 genotype: SRSF2 P95H/wt) [%],cell viability (MARIMO; SRSF2 genotype: SRSF2 wt/wt) [%],cell viability (MOLM14; SRSF2 genotype: SRSF2 P95H/wt) [%],cell viability (MOLM14; SRSF2 genotype: SRSF2 wt/wt) [%],cell viability (OCI-AML2; SRSF2 genotype: P95H/wt) [%],cell viability (OCI-AML2; SRSF2 genotype: wt/wt) [%]
CC(C)(C)c1cc(/C=C(\C#N)C(N)=S)cc(C(C)(C)C)c1O [Tyrphostin AG 879 (AG 879)],22.1% and 17.9%,25.2,73.5,68.3,20.1,14.8,7.33,15.8
OCc1c[nH]c2ccccc12 [Indole-3-carbinol],102% and 107%,99.8,105,113,95.1,104,105,106
O=C(N[C@H](CO)[C@H](O)c1ccc([N+](=O)[O-])cc1)C(Cl)Cl [Chloramphenicol (Chloromycetin)],92.7% and 92%,94.8,104,106,95.6,96.8,96,103
COC(=O)[C@@H]1CC2=CC(=O)CC[C@]2(C)[C@@]23O[C@@H]2C[C@@]2(C)[C@@H](CC[C@@]24CCC(=O)O4)[C@H]13 [Eplerenone],98.4% and 103%,103,98,103,107,95.6,100,101
CN(C)CCc1c[nH]c2ccc(C[C@H]3COC(=O)N3)cc12 [Zolmitriptan (Zomig)],96.7% and 103%,104,107,102,99.4,104,108,101
NS(=O)(=O)Cc1noc2ccccc12 [Zonisamide],90.4% and 88.2%,89.5,85,98,91.8,90.3,84.7,95.2
CC(C)(N)C(=O)N[C@H](COCc1ccccc1)C(=O)N1CCC2(CC1)CN(S(C)(=O)=O)c1ccccc12 [Ibutamoren mesylate],91.5% and 97.4%,90,81.1,92,80.1,89.5,82.3,78.9
Nc1ccc(C(=O)NCC(=O)O)cc1 [4-Aminohippuric Acid],97.6% and 98.4%,98.2,92.9,102,95.7,97.4,92.8,103
N=C1NC(=O)/C(=C/c2ccc(O)cc2)S1 [Mirin],93.7% and 96.5%,101,86.4,87.3,76.5,85.1,64.9,71
COc1ccc(/C=C/c2cc(O)cc(O[C@@H]3O[C@H](CO)[C@@H](O)[C@H](O)[C@H]3O)c2)cc1O [Rhapontin],86.2% and 86.1%,92.3,85.4,99.8,90.7,99.3,89.1,95.5
COc1ccc(C[C@@H]2c3cc(Oc4cc(C[C@@H]5c6cc(O)c(OC)cc6CCN5C)ccc4O)c(OC)cc3CCN2C)cc1 [Isoliensinine],50.4% and 50.8%,61.2,10.2,16.6,2.24,1.04,0.44,0.95
COc1cc(C(=O)O)ccc1NC(=O)[C@@H]1N[C@@H](CC(C)(C)C)[C@](C#N)(c2ccc(Cl)cc2F)[C@H]1c1cccc(Cl)c1F [Idasanutlin (RG-7388)],96.7% and 98.2%,86.3,116,131,86.5,102,102,118
Cc1ncc([N+](=O)[O-])n1CCO [Metronidazole (Flagyl)],105% and 104%,109,107,109,104,103,106,111
CNC(=O)c1c(C)oc2cc(Oc3ncnc4cc(OC)c(OC)cc34)ccc12 [Fruquintinib],101% and 96.7%,97.1,98.6,99.7,95.8,105,84.3,85.4
CN(C(=O)CNC(=O)/C=C/c1cccc(Cl)c1)C1CCS(=O)(=O)CC1,35.4% and 33%,28.4,103,104,105,86,101,104
CCCCCC1=C(C)CCC1=O [Dihydrojasmone],105%,108,101,106,107,105,106,115
Cc1[nH]nc(C(F)(F)F)c1Cc1sc2c(c1C(=O)N1C[C@](C)(O)CO1)c(=O)n(C)c(=O)n2C(C)C,40% and 62.9%,61.3,90.5,103,92.8,89.3,99.7,99.9
Cn1cnc2c(F)c(Nc3ccc(Br)cc3Cl)c(C(=O)NOCCO)cc21 [AZD6244 (Selumetinib)],79% and 92.2%,75.3,37.5,36.3,44.6,31.3,39.6,43.6
